Experimental findings from PubChem BioAssay (NCATS) are described below.

Experiment [1] can be described thus: Cell Viability - LYMP2-020 (AID 986).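 Note: series mostly up to about 92 µM; plate controls were DMSO only for no effect and tetraoctylammonium bromide at 92 µM for full effect; nearly all actives have a fitted effect of over 55% in size.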 Put shortly: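 qHTS, 2500 cells/well; 5 hr then 24 hr compound exposure, 37 C; CellTiter-Glo luminescence after 30 min RT; ATP decrease taken as cytotoxicity; AC50 via Hill equation; tetraoctylammonium bromide positive control.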
Experiment [2] is described as follows: Cell Viability - LYMP2-022 (AID 987).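 Note: 0% = DMSO alone and full effect = tetraoctylammonium bromide at 92 µM; nearly all actives have a fitted effect of over 55% in size.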 The method in brief:
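Luminescent ATP read-out (CellTiter-Glo, 30 min, RT) after 24 hr, 37 C compound exposure of 2500 human lymphoblastoid cells/well in complete medium. Cytotoxicity taken as concentration-dependent ATP loss; AC50 from standard Hill equation.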

Experiment [3] is described as follows: Cell Viability - LYMP2-024 (AID 988).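 Note: plate controls were DMSO only for no effect and 92 µM tetraoctylammonium bromide for full effect; nearly all actives have a fitted effect of over 60% in size.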 Put shortly: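 ATP-based luminescence (CellTiter-Glo, 30 min RT) after 24 h compound exposure at 37 C of 2500 lymphoblastoid cells/well; decrease in ATP taken as cytotoxicity. qHTS concentration-response fitted to standard Hill equation for AC50.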
A short description of experiment [4]: Cell Viability - LYMP2-026 (AID 989). Note: % is set by controls: 0 for no effect and ±100 for the full control effect; nearly all actives have a fitted effect of over 50% in size. The method in brief:
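qHTS cytotoxicity: 2500 cells/well, 5 hr 37 C, compound 24 hr 37 C, CellTiter-Glo 30 min RT, luminescence. Tetraoctylammonium bromide positive control. AC50 via standard Hill fit.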

Experiment [5] is described as follows: Cell Viability - LYMP1-002 - Assay at 24 hr (AID 993). Note: % is set by controls: 0 for no effect and ±100 for the full control effect. The method in brief:
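CellTiter-Glo luminescence (intracellular ATP) after 24 h compound exposure, 37 C, in LYMP1-002 human lymphoblastoid cells; decreased ATP taken as cytotoxicity. AC50 from standard Hill fit of concentration-response curves.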

Experiment [6] in a line: Cell Viability - LYMP1-002 - Assay at 40 hr (AID 994).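 Note: 0% = DMSO only and full inhibition = 92 µM tetraoctylammonium bromide; nearly all actives have a fitted effect of over 60% in size.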 The method in brief:
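qHTS cytotoxicity; 2500 cells/well, 5 hr 37 C settle, compound 40 hr 37 C. CellTiter-Glo, 30 min RT, luminescence (ATP). Concentration-response, Hill fit → AC50. Pos. ctrl tetraoctylammonium bromide.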

For experiment [7], the target named is Estrogen receptor (Homo sapiens) (UniProt P03372). The experiment is described as follows: qHTS assay for small molecule antagonists of estrogen receptor alpha signaling (AID 588513; active = well fitted curve in the direction sought with a large enough effect in the signal ratio, with a control signal flat, not every such curve was filed as active; the % refers to the signal ratio; note: % is set by controls: 0 for no effect and ±100 for the full control effect). Put shortly:
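ER-alpha-UAS-bla GripTite HEK 293 cells in 2% charcoal/dextran-treated FBS medium; compounds titrated (1:2, duplicate), then stimulated with 0.5 nM 17-beta-estradiol for 18 h at 37C. CCF4 beta-lactamase fluorescence; Hill-fit IC50 and efficacy.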
On the technique in general: qHTS replaces the single test concentration by a dilution series.

Experiment [8] has the same target. The experiment is described as follows: qHTS assay for small molecule agonists of estrogen receptor alpha signaling (AID 588514; calls by dose curve; note: nearly all actives have a fitted effect of over 70% in size; note: potency is the fitted concentration of half-maximal effect;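 for activation: 0% = vehicle only and 100% = reference agonist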). Put shortly: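 Read-out: CCF4 fluorescence from a beta-lactamase reporter in ER-alpha-UAS-bla HEK 293 cells after 18 hrs of compound exposure at 37 C. Normalized to 20 nM 17-beta-estradiol (100%) and DMSO (0%).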
In experiment [9] the target is Androgen receptor (Homo sapiens) (UniProt P10275). In words: qHTS assay for small molecule agonists of androgen receptor signaling (AID 588515; active = well fitted curve in the direction sought with a large enough effect in the signal ratio, with a control signal flat; the % refers to the signal ratio; note: % is set by controls: 0 for no effect and ±100 for the full control effect). As to conditions: AR-UAS-bla HEK293, beta-lactamase ratio, agonist 16 h; stronger effect = higher value. Put shortly: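 Stimulation of an AR-responsive β-lactamase reporter in GripTite HEK293 cells was measured after 16 h compound exposure at 37 °C, via CCF4 fluorescence after 2 h RT. EC50 from Hill fits, normalized to R1881 at 30 nM.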

A number with no mark means an inactive call. Results filed as inconclusive are left out. The source made the active and inactive calls. Unless noted, calls come from the whole dose curve; as a rule, active = well fitted cell-killing curve with a large enough effect; inconclusive = small, poorly fitted or top-dose-only effect; inactive = flat fitted curve, though single readings scatter.

Chain of Androgen receptor (Homo sapiens) (P10275 whole entry, looked up): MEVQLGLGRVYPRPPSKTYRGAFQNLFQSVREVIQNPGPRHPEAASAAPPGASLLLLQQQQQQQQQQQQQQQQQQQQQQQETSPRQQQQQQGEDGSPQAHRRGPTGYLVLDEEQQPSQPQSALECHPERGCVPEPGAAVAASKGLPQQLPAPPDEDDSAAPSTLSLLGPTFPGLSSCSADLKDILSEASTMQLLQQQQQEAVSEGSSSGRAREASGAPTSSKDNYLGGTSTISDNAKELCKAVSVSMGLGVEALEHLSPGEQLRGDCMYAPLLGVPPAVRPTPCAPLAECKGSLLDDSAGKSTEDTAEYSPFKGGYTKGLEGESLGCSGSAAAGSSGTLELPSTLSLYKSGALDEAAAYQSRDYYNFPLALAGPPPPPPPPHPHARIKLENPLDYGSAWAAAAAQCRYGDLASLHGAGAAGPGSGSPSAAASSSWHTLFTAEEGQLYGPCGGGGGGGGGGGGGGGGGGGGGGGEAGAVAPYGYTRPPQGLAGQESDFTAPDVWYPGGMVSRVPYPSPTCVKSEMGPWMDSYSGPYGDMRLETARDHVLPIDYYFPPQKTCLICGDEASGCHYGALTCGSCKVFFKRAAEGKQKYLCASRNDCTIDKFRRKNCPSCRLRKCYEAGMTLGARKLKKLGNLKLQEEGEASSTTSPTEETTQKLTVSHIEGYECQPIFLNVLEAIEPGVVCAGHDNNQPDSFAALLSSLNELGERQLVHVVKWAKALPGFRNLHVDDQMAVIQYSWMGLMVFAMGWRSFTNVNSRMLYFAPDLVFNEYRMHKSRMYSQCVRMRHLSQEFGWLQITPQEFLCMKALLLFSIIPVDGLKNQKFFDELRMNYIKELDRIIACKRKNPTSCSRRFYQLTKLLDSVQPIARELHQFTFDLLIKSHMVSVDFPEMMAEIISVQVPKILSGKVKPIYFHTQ
Chain of Estrogen receptor (Homo sapiens) (P03372 whole entry, looked up): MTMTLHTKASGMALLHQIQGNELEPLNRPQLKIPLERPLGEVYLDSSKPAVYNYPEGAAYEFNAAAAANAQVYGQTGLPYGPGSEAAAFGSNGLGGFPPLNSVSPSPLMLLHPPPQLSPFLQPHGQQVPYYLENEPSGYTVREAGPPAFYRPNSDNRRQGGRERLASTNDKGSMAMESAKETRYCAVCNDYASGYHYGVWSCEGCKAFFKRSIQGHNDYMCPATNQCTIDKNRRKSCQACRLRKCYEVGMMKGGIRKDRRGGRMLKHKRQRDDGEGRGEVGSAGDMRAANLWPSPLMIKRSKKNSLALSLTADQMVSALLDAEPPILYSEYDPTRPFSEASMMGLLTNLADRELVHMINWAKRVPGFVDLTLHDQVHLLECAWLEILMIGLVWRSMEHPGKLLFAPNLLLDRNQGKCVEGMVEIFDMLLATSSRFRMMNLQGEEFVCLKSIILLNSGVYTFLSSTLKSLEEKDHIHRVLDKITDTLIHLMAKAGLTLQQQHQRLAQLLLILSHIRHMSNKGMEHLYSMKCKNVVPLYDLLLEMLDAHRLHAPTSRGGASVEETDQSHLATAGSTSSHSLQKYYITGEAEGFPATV

For the compound `OC/C(Br)=C(\Br)CO`, the Potency result in experiment [1], in experiment [2], in [3], in [5], in [6] and in experiment [8] was “inactive” in each case. Besides, the result in [4] and in experiment [7] was inactive.
For `C=CCCCCCC`, the Potency entry in [1], in [2], in experiment [3], in experiment [5] and in [6] was “inactive” each time. The compound was classed as inactive in experiment [4] and in experiment [7]. The Potency in experiment [8] is 12.6 µM (active).
Regarding `CCCCCCCCC`, the Potency entry in [1], in [2], in experiment [3], in [5], in experiment [6] and in experiment [8] was “inactive” each time. The result in [4] and in experiment [7] was inactive.
In the case of `CC(=O)C1(C)CC2=C(CCCC2(C)C)CC1C` (stereo unspecified), the Potency entry in experiment [1], in experiment [3], in [5] and in experiment [6] was “inactive” in each case. Further, the result in experiment [4] was inactive. Also, the activation in experiment [9] was -4.48%.
Take `O=[N+]([O-])c1cc(C(F)(F)F)ccc1Cl`: the Potency result in [2], in [3], in experiment [5] and in [6] was “inactive” in each case. Moreover, the outcome in [4] was inactive. Besides, in experiment [9], the activation was 13.2%.
As to `Cc1ccc(C)c([N+](=O)[O-])c1`, the Potency result in experiment [1], in experiment [2], in experiment [3] and in experiment [6] was “inactive” in each case. Also, the compound was classed as inactive in [4].
As to `Cc1ccccc1C(=O)O`, the Potency entry in [2], in experiment [3], in experiment [5] and in experiment [6] was “inactive” throughout. The compound was called inactive in [4].
As for `C/C=C(/C)C#N`, the Potency result in [1], in experiment [2], in [3] and in [8] was “inactive” in each case. Also, the outcome in experiment [4] and in experiment [7] was inactive.
Regarding `C=Cc1ccc(C=C)cc1`, the Potency entry in experiment [1], in experiment [2], in experiment [3], in [5], in [6] and in experiment [8] was “inactive” throughout.
With `FC(F)(F)c1cccc(Cl)c1`, the Potency entry in [1], in experiment [2], in experiment [3], in experiment [6] and in experiment [8] was “inactive” in each case. The compound was classed as inactive in experiment [4] and in [7]. In [9], the activation is 4.73%.
On to `CCC(C)(C)OC`, for which the Potency entry in [2], in experiment [3], in experiment [5], in experiment [6] and in experiment [8] was “inactive” throughout. In addition, the outcome in experiment [7] was inactive.
On to `Cc1ccc(Cl)cc1N`, for which the Potency entry in [2], in [3], in [5] and in [6] was “inactive” in each case. For the same compound, in experiment [4], the outcome was inactive.
Take `COCCOC(=O)c1ccccc1C(=O)OCCOC`: the Potency result in experiment [1], in experiment [2], in [3], in [5] and in experiment [6] was “inactive” each time. Also, in [4], the compound was classed as inactive.
Turning to `CC(C)C(C)C`, the Potency result in [1], in [3], in [5] and in experiment [6] was “inactive” in each case. The call in experiment [4] was inactive.
Consider `NCCCCCCN`, for which the Potency result in experiment [2], in experiment [3] and in [5] was “inactive” throughout. Also, the outcome in experiment [4] was inactive.
Turning to `O=C(O)CNC(=O)c1ccc(CO)o1`, the Potency entry in experiment [1], in [2], in experiment [3], in [5], in [6] and in [8] was “inactive” each time. Also, the call in experiment [4] and in experiment [7] was inactive.
As to `O=C(O[C@@H](C(=O)O)[C@@H](OC(=O)c1ccccc1)C(=O)O)c1ccccc1`, the Potency result in experiment [1], in [2], in [3], in [6] and in experiment [8] was “inactive” throughout. Besides, the call in experiment [4] and in [7] was inactive.
In the case of `CC(C)N=C=NC(C)C`, the Potency result in experiment [1], in [2], in [3], in experiment [5], in experiment [6] and in experiment [8] was “inactive” throughout. The compound was classed as inactive in experiment [4] and in [7].
`Nc1ccccc1S(=O)(=O)O`: the Potency entry in experiment [1], in experiment [2], in experiment [3] and in [5] was “inactive” in each case.
With `c1ccc(Oc2ccccc2)cc1`, the Potency entry in experiment [1], in [2], in experiment [3], in experiment [5] and in experiment [6] was “inactive” throughout. In experiment [4], the compound was classed as inactive.
Consider `C=C(C)OC(C)=O`, for which the Potency entry in [1], in [2], in experiment [3], in experiment [5], in experiment [6] and in experiment [8] was “inactive” each time. Moreover, the compound was called inactive in [4] and in [7].
With `Cc1cc([N+](=O)[O-])ccc1N`, the Potency entry in experiment [1], in experiment [3], in experiment [5], in experiment [6] and in experiment [8] was “inactive” in each case. For the same compound, the outcome in [4] and in [7] was inactive.
Consider `Nc1cc([N+](=O)[O-])ccc1C(=O)O`, for which the Potency entry in [2], in experiment [3], in [6] and in [8] was “inactive” throughout. Also, the call in experiment [7] was inactive.
Turning to `CCOCCOCC`, the Potency entry in experiment [2], in [3] and in experiment [8] was “inactive” in each case. Further, the compound was classed as inactive in [7].
On to `CC(C)CO`, for which the Potency entry in experiment [1], in [2], in experiment [3], in experiment [5], in experiment [6] and in [8] was “inactive” each time. In addition, the call in experiment [4] and in [7] was inactive.
With `CCOc1ccc(NC(C)=O)cc1N`, the Potency result in experiment [1], in experiment [3], in experiment [5] and in experiment [8] was “inactive” in each case. The outcome in [7] was inactive. Further, the activation in [9] is 0.896%.
In the case of `CCN(CC)c1cccc(O)c1`, the Potency entry in experiment [1], in experiment [2], in experiment [3], in experiment [5] and in experiment [6] was “inactive” in each case. Also, in [7], the outcome was inactive.
With `C=C(C)C(=O)OCC(C)C`, the Potency result in experiment [1], in experiment [2], in experiment [3], in experiment [5] and in experiment [8] was “inactive” each time. In addition, the call in experiment [4] and in [7] was inactive.
For the compound `C=C(C)C(=O)OC`, the Potency entry in [2], in experiment [3], in experiment [5] and in experiment [6] was “inactive” in each case. The compound was classed as inactive in [4].
